The structures appear in SMILES notation. Where “and” joins values, the source holds several entries; their conditions need not be identical. Equal entries are not always repeated.

Usually inhibition stands for the change of the read-out against control, counted positive when it falls.

The target in one test is Hexose transporter 1 (Plasmodium falciparum) (UniProt O97467). The test is described as follows: ST_JUDE_LEISH: Cytotoxicity at 2uM final concentration against transgenic Leishmania Mexicana promastigotes LmPfHT that are glucose transport deficient and complemented with the Plasmodium falciparum hexose transporter. Activity is measured by DNA content using SYBR green in vitro. Type of test: functional.
For `O=C(Nc1ccc(OC2CCN(Cc3ccsc3)C2)c(Cl)c1)c1ccco1` (stereo not given), the inhibition was found to be 1.35%.
Still for that read-out and setting: then `Cc1ccc2c(=O)cc(CCc3cccc(F)c3F)n(CC(=O)N(Cc3ccc(-c4ccc(C(F)(F)F)cc4)cc3)C3CCN(C)CC3)c2n1`, with 0.92%; and `CCCC(CNC(=O)c1cc2c(Cl)cc(Cl)cc2[nH]1)CNc1cc(=O)c2ccccc2[nH]1` (stereo not given), with 2.64%.
In the case of `Cc1cc(SC(C)(C)C)cc2c(Cl)c(C(N)=O)cnc12`, the inhibition worked out at 93.7%.
On the same count and under the same terms, to `O=c1ccc2ccc(F)cc2n1CCN1CCC(NCc2ccc(-c3ccccn3)s2)CC1` belongs 3.12%.
On the same count and under the same terms, then `CC[C@H](C)CNC(=O)c1ccnc(-c2ccc(CNCCCc3ccccc3)cc2)c1`, with 1.1%; and `CCc1c[nH]c2c(N3CCCS3(=O)=O)cc(C(=O)N[C@@H](Cc3ccccc3)[C@H](O)CNC(C)(C)CCCC(C)C)cc12`, with 2.29%; and `CN(C)CCOc1cc(NC(=O)Nc2ccc3c(c2)CCCC3=O)ccc1I`, with 7.25%.
Same read-out and setting: to `COc1ccc(NS(=O)(=O)c2ccc(C(=O)Nc3ccc(OC(F)(F)F)cc3)cc2)cc1N1CCN(CC2CC2)CC1` belongs 5.3%; to `CC(C)NCc1ccc(-c2cccc(NC(=O)c3cccc(Cl)c3)c2)cc1`, 12.9%.
Consider `CO/C(=C\C=C\c1cc2cc(Cl)c(Cl)cc2[nH]1)C(=O)NCCCN1CCN(Cc2ccccc2)CC1`, for which the inhibition came out at 0.91%.
Still for that read-out and setting: then `Cc1ccc(F)cc1-c1cc(N2CCCN(C(=O)c3ccc(Br)o3)CC2)ncn1`, with 0.93%.
Still for that read-out and setting: to `Cc1ccc2[nH]c(C)c(Br)c(=O)c2c1` belongs -2.07%; to `COc1ccc2nc3cc(Cl)ccc3c(NCCCCCCNc3c4ccc(Cl)cc4nc4ccc(OC)cc34)c2c1`, 11.2%.
On to `CCN(CC)c1nc(-c2ccccc2)cc(-c2ccccc2)c1C#N`, for which the inhibition was 1.62%.
Same read-out and setting: then `Cc1n[nH]c2ccc(-c3cc(OC[C@@H](N)Cc4ccccc4)cnc3-c3ccc(OCc4cccc(F)c4)cc3)cc12`, with 0.68%; and `CC(=O)N1CCN(c2ccc(NC(=O)c3oc(-c4ccccc4)nc3C(F)(F)F)cn2)CC1`, with 1.42%; and `COc1cccc(CNC[C@@H](O)[C@H](Cc2ccccc2)NC(=O)c2cc3c4c(c2)c(C(C)C)cn4CCS(=O)(=O)N3C)c1`, with 8.07%.
Still for that read-out and setting: to `Cc1cc(N[C@@H](CC(C)C)C(=O)NCCc2ccccc2)nc(NCC2CCCCC2)n1` belongs 6.23%; to `COc1ccccc1C1CCN(C2CCC(NC(=O)/C=C/c3cccc(Cl)c3)CC2)CC1` (stereo not given), 0.95%; to `Cc1nc(-c2cccc(C(=O)Nc3cnc4ccccc4c3)c2)no1`, 3.53%.
The same measure, in the same setting: to `COc1cc(NC(=O)c2ccc3c(=O)n(Cc4ccccc4)c(=S)[nH]c3c2)cc(OC)c1OC` belongs 7.58%.
Turning to `O=C(/C=C/c1ccc(Cl)cc1)NCCCCCN1CCCC(C(=O)Nc2ccc(F)c(Cl)c2)C1` (stereo not given), the inhibition worked out at 1.34%.
For the compound `Oc1c(Br)cc2oc3c(c2c1CNCc1ccccc1)CCCC3`, the inhibition was -0.92%.
Take `CC(=O)Nc1ccc(S(=O)(=O)Nc2c(C)cc(Cc3cnc(N)nc3N)cc2C)cc1`: the inhibition came out at 0.02%.
Same read-out and setting: to `CC1CN(CC(O)Cn2c3ccc(Br)cc3c3cc(Br)ccc32)CC(C)O1` (stereo not given) belongs 2.45%; to `Cc1cccc(C(=O)NCCCN2CCC(NC(=O)/C=C/c3ccc(Cl)c(Cl)c3)CC2)c1`, 0.15%.
Regarding `Cc1cc(N(CCO)CCCN2CCCCC2)nc(Nc2ccc(Cl)cc2)n1`, the inhibition was found to be 1.35%.
Same read-out and setting: then `CC(=O)Nc1ncc(C(=O)Nc2ccc(-c3cccc(-c4nc5cc(C(F)(F)F)ccc5[nH]4)c3)cc2)s1`, with -2.1%; and `Clc1ccc(CNc2nc(NCCc3c[nH]cn3)nc(Nc3ccc4c(c3)OCO4)n2)cc1`, with 2.3%.
On the same count and under the same terms, to `COc1ccc(-c2cnc(NCc3ccccc3)nc2)cc1CNC1CCN(C)CC1` belongs 1.06%; to `COc1ccc(C2C(C(=O)Nc3cc(C)ccc3OC)c3ccccc3C(=O)N2C)cc1` (stereo not given), 5.84%.
With `CCN(CC)CCCN(C(=O)Nc1cc(F)cc(F)c1)c1nc(-c2ccc(F)cc2)cs1`, the inhibition was -0.11%.
Turning to `O=C(Nc1nc2cc(S(=O)(=O)NCCc3ccc(F)cc3)ccc2n1CCCn1ccnc1)c1ccc(Cl)cc1`, the inhibition worked out at 2.83%.
As to `CN(C)c1ccc(CN2CCC(NC(=O)c3ccc(-c4cccc(F)c4)s3)CC2)cc1`, the inhibition was determined as 5.36%.
Same read-out and setting: to `Cc1ccc(-c2ccc3c(c2)C=C(C(=O)NC2CCN(CCNC(=O)c4cccc(C(F)(F)F)c4)CC2)CCC3)cc1` belongs 7.43%; to `O=C1Nc2cccc3c2C1(CCCCN1CCC(c2cc4ccncc4[nH]2)CC1)CCC3` (stereo not given), 0.01% and 8.94%; to `Cc1nc(C)c(-c2ccc(Sc3ccc(Cl)cc3)cc2)c(O)c1Br`, -1.57%.
Same read-out and setting: to `Nc1c(Cl)cc(C(O)CNCCCCCCCCCc2ccccn2)cc1Cl` (stereo not given) belongs -0.21%; to `O=C(Nc1ccccc1)c1ccc(N2CCC(COc3cccc(C(F)(F)F)c3)CC2)nc1`, 1.65%.

The target in a further test is Glucose transporter (Leishmania mexicana) (UniProt O61059). Kind of test: ST_JUDE_LEISH: Cytotoxicity at 2uM final concentration against transgenic Leishmania Mexicana promastigotes LmGT2 that are glucose transport deficient and complemented with the L. Mexicana glucose transporter 2. Activity is measured by DNA content using SYBR green in vitro. In kind it is functional.
As for `O=C(Nc1ccc(OC2CCN(Cc3ccsc3)C2)c(Cl)c1)c1ccco1` (stereo not given), the inhibition was found to be 0.21%.
Still for that read-out and setting: then `Cc1ccc2c(=O)cc(CCc3cccc(F)c3F)n(CC(=O)N(Cc3ccc(-c4ccc(C(F)(F)F)cc4)cc3)C3CCN(C)CC3)c2n1`, with 1.01%; and `CCCC(CNC(=O)c1cc2c(Cl)cc(Cl)cc2[nH]1)CNc1cc(=O)c2ccccc2[nH]1` (stereo not given), with 2.5%; and `Cc1cc(SC(C)(C)C)cc2c(Cl)c(C(N)=O)cnc12`, with 85.8%.
On the same count and under the same terms, to `O=c1ccc2ccc(F)cc2n1CCN1CCC(NCc2ccc(-c3ccccn3)s2)CC1` belongs -0.91%.
The same measure, in the same setting: then `CC[C@H](C)CNC(=O)c1ccnc(-c2ccc(CNCCCc3ccccc3)cc2)c1`, with -0.91%; and `CCc1c[nH]c2c(N3CCCS3(=O)=O)cc(C(=O)N[C@@H](Cc3ccccc3)[C@H](O)CNC(C)(C)CCCC(C)C)cc12`, with 0.89%; and `CN(C)CCOc1cc(NC(=O)Nc2ccc3c(c2)CCCC3=O)ccc1I`, with 4.5%.
Turning to `COc1ccc(NS(=O)(=O)c2ccc(C(=O)Nc3ccc(OC(F)(F)F)cc3)cc2)cc1N1CCN(CC2CC2)CC1`, the inhibition came to 4.14%.
On the same count and under the same terms, then `CC(C)NCc1ccc(-c2cccc(NC(=O)c3cccc(Cl)c3)c2)cc1`, with 10.7%; and `CO/C(=C\C=C\c1cc2cc(Cl)c(Cl)cc2[nH]1)C(=O)NCCCN1CCN(Cc2ccccc2)CC1`, with 2.11%.
On the same count and under the same terms, then `Cc1ccc(F)cc1-c1cc(N2CCCN(C(=O)c3ccc(Br)o3)CC2)ncn1`, with -0.08%; and `Cc1ccc2[nH]c(C)c(Br)c(=O)c2c1`, with -3.38%; and `COc1ccc2nc3cc(Cl)ccc3c(NCCCCCCNc3c4ccc(Cl)cc4nc4ccc(OC)cc34)c2c1`, with 9.4%.
Take `CCN(CC)c1nc(-c2ccccc2)cc(-c2ccccc2)c1C#N`: the inhibition is -0.21%.
As to `Cc1n[nH]c2ccc(-c3cc(OC[C@@H](N)Cc4ccccc4)cnc3-c3ccc(OCc4cccc(F)c4)cc3)cc12`, the inhibition is -0.73%.
Same read-out and setting: then `CC(=O)N1CCN(c2ccc(NC(=O)c3oc(-c4ccccc4)nc3C(F)(F)F)cn2)CC1`, with 1.05%; and `COc1cccc(CNC[C@@H](O)[C@H](Cc2ccccc2)NC(=O)c2cc3c4c(c2)c(C(C)C)cn4CCS(=O)(=O)N3C)c1`, with 8.04%.
The same measure, in the same setting: then `Cc1cc(N[C@@H](CC(C)C)C(=O)NCCc2ccccc2)nc(NCC2CCCCC2)n1`, with 3.37%.
Still for that read-out and setting: then `COc1ccccc1C1CCN(C2CCC(NC(=O)/C=C/c3cccc(Cl)c3)CC2)CC1` (stereo not given), with -0.85%; and `Cc1nc(-c2cccc(C(=O)Nc3cnc4ccccc4c3)c2)no1`, with 3.52%.
As to `COc1cc(NC(=O)c2ccc3c(=O)n(Cc4ccccc4)c(=S)[nH]c3c2)cc(OC)c1OC`, the inhibition was 7.73%.
Take `O=C(/C=C/c1ccc(Cl)cc1)NCCCCCN1CCCC(C(=O)Nc2ccc(F)c(Cl)c2)C1` (stereo not given): the inhibition turned out to be 2.38%.
On the same count and under the same terms, to `Oc1c(Br)cc2oc3c(c2c1CNCc1ccccc1)CCCC3` belongs -0.81%; to `CC(=O)Nc1ccc(S(=O)(=O)Nc2c(C)cc(Cc3cnc(N)nc3N)cc2C)cc1`, -0.69%.
Same read-out and setting: then `CC1CN(CC(O)Cn2c3ccc(Br)cc3c3cc(Br)ccc32)CC(C)O1` (stereo not given), with 3.29%; and `Cc1cccc(C(=O)NCCCN2CCC(NC(=O)/C=C/c3ccc(Cl)c(Cl)c3)CC2)c1`, with 2.02%; and `Cc1cc(N(CCO)CCCN2CCCCC2)nc(Nc2ccc(Cl)cc2)n1`, with 2.41%.
Take `CC(=O)Nc1ncc(C(=O)Nc2ccc(-c3cccc(-c4nc5cc(C(F)(F)F)ccc5[nH]4)c3)cc2)s1`: the inhibition was -2.74%.
Turning to `Clc1ccc(CNc2nc(NCCc3c[nH]cn3)nc(Nc3ccc4c(c3)OCO4)n2)cc1`, the inhibition amounted to 3.66%.
On the same count and under the same terms, to `COc1ccc(-c2cnc(NCc3ccccc3)nc2)cc1CNC1CCN(C)CC1` belongs -0.94%; to `COc1ccc(C2C(C(=O)Nc3cc(C)ccc3OC)c3ccccc3C(=O)N2C)cc1` (stereo not given), 1.74%.
Same read-out and setting: then `CCN(CC)CCCN(C(=O)Nc1cc(F)cc(F)c1)c1nc(-c2ccc(F)cc2)cs1`, with 1.69%.
Same read-out and setting: then `O=C(Nc1nc2cc(S(=O)(=O)NCCc3ccc(F)cc3)ccc2n1CCCn1ccnc1)c1ccc(Cl)cc1`, with 1.86%.
For the compound `CN(C)c1ccc(CN2CCC(NC(=O)c3ccc(-c4cccc(F)c4)s3)CC2)cc1`, the inhibition was found to be 1.82%.
Same read-out and setting: to `Cc1ccc(-c2ccc3c(c2)C=C(C(=O)NC2CCN(CCNC(=O)c4cccc(C(F)(F)F)c4)CC2)CCC3)cc1` belongs 7.77%; to `O=C1Nc2cccc3c2C1(CCCCN1CCC(c2cc4ccncc4[nH]2)CC1)CCC3` (stereo not given), -0.84% and 8.48%.
The same measure, in the same setting: then `Cc1nc(C)c(-c2ccc(Sc3ccc(Cl)cc3)cc2)c(O)c1Br`, with -1.9%; and `Nc1c(Cl)cc(C(O)CNCCCCCCCCCc2ccccn2)cc1Cl` (stereo not given), with 0.6%.
Still for that read-out and setting: to `O=C(Nc1ccccc1)c1ccc(N2CCC(COc3cccc(C(F)(F)F)c3)CC2)nc1` belongs 1.07%.

Values taken from ChEMBL document CHEMBL3433997, “St. Jude Leishmania screening dataset” (2016).
